Compound activity deposited in PubChem by National Center for Advancing Translational Sciences (NCATS).
LMNA splice mod – modulators of lamin A splicing; HeLa LMNA splicing GFP/RFP minigene ratio, 48 h; Potency, µM (series often up to 46.1 µM), usual class: inhibitors; 0.01% of 200,000 active; AID 1487; active = well fitted inhibition curve with a large enough effect in the signal ratio, with a control signal flat, not every such curve was filed as active; inconclusive = small, poorly fitted or top-dose-only effect, or effect the other way, or a change in a side signal; the % refers to the signal ratio
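S3 HeLa cells stably expressing lamin A-EGFP splicing minigene plus DsRed2, 600 cells/well, 48 h compound exposure at 37C. Laser-scanning cytometry; analysed as GFP (500-530 nm)/RFP (575-640 nm) total intensity ratio; 0.5% DMSO vehicle.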
ALDH1A1 block – inhibitors of human aldehyde dehydrogenase 1A1 | P00352 | Purified ALDH1A1, NADH fluorescence, propionaldehyde substrate | Potency, µM (doses to about 75.3 µM), most hits filed as inhibitors | 7.3% of 220,000 active
Target sequence (P00352 whole entry, looked up): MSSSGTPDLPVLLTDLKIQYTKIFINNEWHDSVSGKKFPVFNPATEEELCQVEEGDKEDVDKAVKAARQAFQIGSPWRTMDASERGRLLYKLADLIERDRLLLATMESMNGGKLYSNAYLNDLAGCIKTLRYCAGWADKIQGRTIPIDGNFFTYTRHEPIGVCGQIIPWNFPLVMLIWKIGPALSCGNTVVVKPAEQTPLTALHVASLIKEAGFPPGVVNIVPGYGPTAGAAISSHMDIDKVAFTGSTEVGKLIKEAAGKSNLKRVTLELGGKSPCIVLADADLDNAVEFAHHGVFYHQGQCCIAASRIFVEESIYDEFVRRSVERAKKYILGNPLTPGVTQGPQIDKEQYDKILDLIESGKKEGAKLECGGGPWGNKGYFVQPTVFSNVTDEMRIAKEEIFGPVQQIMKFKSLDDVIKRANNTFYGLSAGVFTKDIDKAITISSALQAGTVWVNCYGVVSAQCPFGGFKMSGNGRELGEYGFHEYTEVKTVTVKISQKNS
PNC inhibitor – perinucleolar compartment assembly inhibition; activity change (PNC), negative = inhibition, % at 10 µM; 3.1% of 140,000 active; PC3M PTB-GFP, PNC prevalence imaging, 16 h; active compounds read low;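 active = readout at or below -70, meaning at least 70% loss of cells showing the perinucleolar compartment, a nuclear body marking cancer cells; inconclusive = readout between -30 and a set limit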
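Read-out is percentage of cells bearing a perinucleolar compartment, from automated 20x imaging of fixed, Hoechst-stained PC3M PTB-GFP cells. Cells were seeded 4 h, then exposed 16 h to compound (23 nl of library stock) in duplicate plates.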
HPGD block – inhibitors of human 15-hydroxyprostaglandin dehydrogenase (HPGD); P15428; purified HPGD, NADH fluorescence kinetic, PGE2 substrate; Potency, µM, actives largely listed as inhibitors; 4.3% of 150,000 active; AID 894
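NADH formation kinetics: reaction with 30 uM PGE2 and 1 mM NAD+ (final), 20 nM enzyme, Tris-HCl pH 8 with Tween 20, after 15 min compound preincubation at room temperature. Fluorescence change, last versus first of five reads.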
ALOX12 inhib – 12-hLO (ALOX12) enzyme inhibition | purified 12-hLO, xylenol orange hydroperoxide absorbance | AID 1452 | 0.12% of 150,000 active | Potency, µM (doses to about 57.1 µM), most hits filed as inhibitors; active = well fitted inhibition curve with a large enough effect; inconclusive = small, poorly fitted or top-dose-only effect; note: nearly all actives have a fitted effect of over 55% in size
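Lipoxygenase turnover measured by absorbance at 573 and 405 nm after Fe-XO development. Human 12hLO 150 nM, arachidonate 40 uM, pH 7.0 Hepes buffer with detergent; 15 min compound preincubation, 30 min reaction.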
Numbers stand for hits; . = inactive; ? = inconclusive; / = no result given; [ ] = dose if it differs, or a comment. Sampled rows, rich in hits. Any-hit rate of the full collection: about 10%. Unless noted, calls come from the whole dose curve; as a rule, active = well fitted inhibition curve with a large enough effect (not every such curve was filed as active); inconclusive = small, poorly fitted or top-dose-only effect, or another doubt; inactive = no such curve, though single readings can be large or run the other way.

SMILES	LMNA splice mod	ALDH1A1 block	PNC inhibitor	HPGD block	ALOX12 inhib
CCOc1cccc(C2NC(=S)NC(C)=C2C(=O)Nc2ccccc2)c1 (configuration not stated)	.	2.2µM	.	.	.
Cc1ccc(/C=N/n2c(-c3ccncc3)n[nH]c2=S)o1	.	.	/	/	/
COC(=O)c1ccc(NC(=O)CSc2nc(C)cc(C)c2C(=O)Nc2ccccc2)cc1	.	/	/	/	/
O=S(=O)(c1ccc2[nH]c3c(c2c1)CCCCC3)N1CCN(c2cccc(Cl)c2)CC1	.	/	/	/	/
O=C(c1cc(C(F)(F)F)cc(C(F)(F)F)c1)N1CCC2(CCCN(Cc3ccccc3)C2)CC1	/	.	/	.	.
Cn1c(CCNC(=O)c2ccco2)nc2cc(NC(=O)NC3CCCCC3)ccc21	.	?	?	.	.
O=C(NC(=S)NCC1CCCO1)c1ccc(Cl)cc1Cl (configuration not stated)	.	.	?	.	.
NC(=O)C1CCN(C(=O)CSc2nc3ccccc3o2)CC1	.	.	-128	.	.
CCOC(C)=O	?	?	/	.	.
CNc1ncncc1-c1ccccc1C	.	.	/	/	/
CC1OC(OC2C(CO)OC(OC3C(CO)OC(O)C(O)C3O)C(O)C2O)C(O)C(O)C1NC1C=C(CO)C(O)C(O)C1O (configuration not stated)	/	?	/	.	.
CS(=O)c1ccccc1COC(=O)Nc1ccc(Cl)cc1 (configuration not stated)	.	?	-80	.	.
CCCN1C(=O)c2cc(C(=O)NC3CCCCCC3)ccc2C1O (configuration not stated)	.	15.8µM	.	.	.
C/C(=N/O)[C@@H]1C[C@H](CC(=O)O)C1(C)C	/	.[13.5 µM]	/	.	.[11.4 µM]
O=C(c1ccc(Cl)cc1)c1ccc(OCC(O)CN2CCOCC2)cc1 (configuration not stated)	?	.	?	.	.
CCC(=O)N1CCCc2cc(S(=O)(=O)N3CCCc4ccccc43)ccc21	?	17.8µM	.	.	.
Cc1cc(C)nc(NS(=O)(=O)c2ccc(NC(=O)CSc3nc4ccccc4[nH]3)cc2)n1	.	20µM	.	.	.
CCCCNC(=O)c1sc(=S)n(-c2ccccc2OC)c1N	?	8.9µM	?	32µM	.
CCN1C(=O)[C@H]2[C@H]3[C@H](O)[C@H](O)C/C(=N/OCc4ccccc4)[C@H]3CC[C@@H]2C1=O	/	.[13.5 µM]	/	/	/
Cn1c(-c2sc3ccccc3c2Cl)n[nH]c1=S	?	?	.	20µM	.
CCOC(=O)C1=NN(C(=O)c2ccco2)C2(CC2)C1	.	.	?	.	.
S=C(NCc1cccnc1)NCc1cccnc1	/	.	/	/	/
CCOc1cc(/C=C2\N=C(SCC)SC2=O)cc([N+](=O)[O-])c1OC(C)=O	.	32µM	?	13µM	.
CCCCC1=CC2=CC(=O)C(C)(OC(=O)CC)C(=O)C2=CN1Cc1ccco1 (configuration not stated)	.[9.22 µM]	.[13.5 µM]	/	.	.[11.4 µM]
CCC(C)N=C1Sc2nc3ccc(C)cc3cc2CN1CCOC (configuration not stated)	/	14µM	/	/	/
SMILES	LMNA splice mod	ALDH1A1 block	PNC inhibitor	HPGD block	ALOX12 inhib
COCCSc1ccccc1C(=O)NCC1CCCO1 (configuration not stated)	.	.	.	.	.
Cn1c(-c2c(N)n(CCc3ccccc3)c3nc4ccccc4nc23)nc2ccccc21	?	.	.	.	.
Cc1[nH]c2ccccc2c1C(=O)CSc1nc2cc(S(=O)(=O)N3CCCCC3)ccc2o1	?	.	?	.	.
COc1ccc(CCNC(=S)Nc2cccc3ccccc23)cc1	?	22µM	.	.	?
O=c1nc2s/c(=C\c3ccc(-c4ccccc4[N+](=O)[O-])o3)c(=O)n2nc1-c1ccccc1	?	?	?	7.9µM	.
CC(C)Oc1ccc(CNS(=O)(=O)c2cnc(N)nc2)cc1	.	/	/	/	/
Cn1c(=O)c2c(nc(N3CCN(c4ccccn4)CC3)n2Cc2ccccc2Cl)n(C)c1=O	.	1.12µM	.	.	.
COc1cc([N+](=O)[O-])cc2sc(NC(=O)c3c(F)cccc3F)nc12	/	7.94µM	/	/	/
CCOC(=O)c1c(-c2ccccc2)nc2ccc(Cl)cn12	.	.	.	.	.
Cc1ccc2c(c1Br)C(O)(CC(=O)c1ccc(F)cc1)C(=O)N2 (configuration not stated)	.	/	/	/	/
CCc1ccc(NC(=O)c2ccc(CN3C(=O)C(C)=C(c4ccc(C)cc4)S3(=O)=O)cc2)cc1	.	/	/	/	/
